Screens (PubChem)
SMN2 splice up: increases expression of the SMN2 splice variant. AID 1458. Potency, µM (series often up to 46.1 µM), for inactives: at the top dose activity change, positive = activation, most hits filed as activators. HEK293 SMN2-luciferase splicing reporter, luminescence, 30-36 h. 210,000 tested, 2.8% active; note: % of control where 0% means no effect; nearly all actives have a fitted effect of over 55% in size
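qHTS luciferase splicing reporter: luminescence rises when SMN2 exon 7 is included in transfected HEK293 cells. Compound exposure lasted 30-36 h at 37C, with 4.5 mM final sodium butyrate as control, followed by a ONE-Glo read.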
NPC1 prom act: NPC1 promoter activation; AID 485313; Potency, µM (series often up to 9.22 µM), for inactives: at the top dose activation, usual class: activators; 320,000 tested, 2.4% active; Huh7 NPC1 promoter luciferase reporter, 24 h; note: % of control where 0% means no effect; nearly all actives have a fitted effect of over 60% in size
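Stable NPC1-promoter luciferase Huh7 line; cpd (DMSO) 24 h, 37 °C, 5% CO2; Amplite luciferase reagent 10 min RT; luminescence readout. qHTS format.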
FLuc modulator: inhibits or activates purified firefly luciferase, miR-21 counter-screen; purified FLuc, Km substrates, luminescence inhibition; Potency, µM (highest dose often 57.5 µM), inactives show top-dose activity change, negative = inhibition, hits mostly inhibitors; 360,000 tested, 6.9% active;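 note: plate controls were vehicle for no effect and reference inhibitor for full effect; nearly all actives have a fitted effect of over 55% in size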
Target sequence (P08659 whole entry, looked up): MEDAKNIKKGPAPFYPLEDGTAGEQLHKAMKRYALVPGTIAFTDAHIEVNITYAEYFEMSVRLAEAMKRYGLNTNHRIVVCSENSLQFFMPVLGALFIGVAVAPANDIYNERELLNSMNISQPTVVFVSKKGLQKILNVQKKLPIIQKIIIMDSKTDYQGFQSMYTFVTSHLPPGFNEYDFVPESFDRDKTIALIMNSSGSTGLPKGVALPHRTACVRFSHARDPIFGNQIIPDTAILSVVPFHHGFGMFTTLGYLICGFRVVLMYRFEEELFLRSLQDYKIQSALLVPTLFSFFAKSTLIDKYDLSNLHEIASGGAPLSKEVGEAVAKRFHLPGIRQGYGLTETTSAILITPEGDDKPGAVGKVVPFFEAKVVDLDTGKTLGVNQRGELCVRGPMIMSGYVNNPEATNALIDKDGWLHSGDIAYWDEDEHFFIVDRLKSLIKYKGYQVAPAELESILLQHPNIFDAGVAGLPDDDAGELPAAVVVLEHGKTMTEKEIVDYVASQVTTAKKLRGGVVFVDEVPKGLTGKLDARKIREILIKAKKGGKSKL
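Purified P. pyralis luciferase, 10 nM final, with Km-level 10 uM D-luciferin and 10 uM ATP in 50 mM Tris acetate pH 7.5, 10 mM Mg acetate, 0.01% Tween-20, 0.05% BSA; 6-point qHTS titration about 60 µM downward; luminescence read.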
Rab9 promoter act: activates the Rab9 promoter. 320,000 tested, 2.8% active. Potency, µM (titrated, usually from 9.22 µM), for the others: top-dose activation, negative = inhibition, most hits filed as activators. Huh7 Rab9 promoter-luciferase reporter, luminescence, 24 h. AID 485297; note: % of control where 0% means no effect; nearly all actives have a fitted effect of over 60% in size
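Luciferase signal after 10 min detection reagent at ambient indicates Rab9 promoter upregulation; stably transfected Huh7 cells were treated 24 h with compound in DMSO at 37 °C, 5% CO2.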
KinaseGlo FLuc: blocks Kinase-Glo luciferase, a counter-screen artifact | Kinase-Glo luciferase, ATP luminescence, 8 min | Potency, µM (series often up to 38.3 µM), for the others: at the top dose activity change, negative = inhibition, hits mostly inhibitors | Q27757 | 200,000 tested, 0.28% active; note: % is set by controls: 0 for no effect and ±100 for the full control effect; nearly all actives have a fitted effect of over 60% in size
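Inhibition of Kinase-Glo luciferase light generation was assessed at 10 uM ATP in pH 7.2 imidazole buffer, with luminescence measured after eight minutes at ambient temperature.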
ELG1 genotoxic: genotoxicity induction in ELG1-luciferase HEK293T cells | HEK293T ELG1-luciferase reporter, luminescence, 16 h | Potency, µM (series often up to 46 µM), for inactives: at the highest dose activity change, positive = activation, actives largely listed as activators | 330,000 tested, 1.3% active; note: % of control where 0% means no effect; nearly all actives have a fitted effect of over 60% in size
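Quantitative HTS format in 1536-well plates. HEK293T ELG1-luciferase reporter cells receive test compound and are incubated 16 hr at 37 °C, 5% CO2; ONE-Glo added, 30 min room temperature, then luminescence read.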
Active calls of the source: *; ? = inconclusive; / = not tested or not shown; ! = not active in a repeat; [ ] = remark or other dose. Compounds with a hit are over-represented: about 7.5% of the library has one in this group of screens. Calls come from the whole dose curve; as a rule, active = well fitted curve in the direction sought with a large enough effect; inconclusive = small, poorly fitted or top-dose-only effect, or another doubt; inactive = no such curve, though single readings can be large; an effect the other way counts as inactive or inconclusive. Potency is the fitted concentration of half-maximal effect.

SMILES	SMN2 splice up	NPC1 prom act	FLuc modulator	Rab9 promoter act	KinaseGlo FLuc	ELG1 genotoxic
O=C(O)c1ccc(NC(=S)NC(=O)c2ccc(-c3ccc(Br)cc3)o2)cc1	/	0.5%	-4.8%	1.6%	/	6.9%
CC(Nc1ncnc2c1cnn2-c1cccc(Cl)c1)c1ccccc1 (configuration not stated)	/	/	23.9µM*	/	/	/
COc1ccc(CNc2ncnc3c2cnn3-c2ccc(C)c(C)c2)cc1	/	/	-7.2%	/	/	/
Cn1cccc1C(=O)N1CCC2(CC1)CCN(c1ccc(-c3ccccc3)cc1)CC2	-57.8%	/	/	/	-1.1%	/
CCn1c(C(=O)NCCc2ccc(OC)c(OC)c2)cc2sc(Cl)cc21	-42.9%	/	?	/	/	/
CN(C)S(=O)(=O)c1ccc2c(c1)N(CC(=O)N1CCN(c3ccc(F)cc3)CC1)CCS2	/	/	-4.0%	/	/	/
COc1ccc(N=Cc2sc3ccccc3c2Cl)cc1	0.8%	28.0%	4.78µM*	3.7%	0.7%	9.9%
COc1cccc(NC(=O)C(=O)NCCC2CCCCN2S(=O)(=O)c2cccs2)c1 (configuration not stated)	/	11.3%	10.7µM*	29.4%	/	1.0%
CC(C)(C)c1ccc(S(=O)(=O)NCc2nc3cccnc3n2Cc2ccccc2Cl)cc1	/	/	-9.6%	/	/	/
CC(Sc1nnc(NCc2ccccc2)s1)C(=O)Nc1ccc2c(c1)C(=O)c1ccccc1C2=O (configuration not stated)	1.26µM*	?	?	?	-3.6%	8.1%
COc1ccc(C)cc1NC(=O)COCc1cc(-c2ccc(F)cc2)on1	/	/	-11.6%	/	/	/
Cc1cccc(C(=O)Nc2sc3c(c2C(=O)NC(C)C)CCCC3)c1	-1.0%	/	-7.1%	/	/	/
CC1=C(c2ccc(C(C)C)cc2)S(=O)(=O)NC1=NCc1ccc(OC(C)C)cc1	/	/	1.7%	/	/	/
Cc1cc(=O)n(Cc2ccc(Cl)cc2)c2c1c(C)nn2-c1ccccc1	/	/	0.9%	/	/	/
O=C(CN1C(=O)/C(=C/c2ccc(Cl)cc2)SC1=S)NC1C=CS(=O)(=O)C1 (configuration not stated)	/	-7.2%	-7.2%	0.6%	/	1.0%[9.26 µM]
COc1ccc(NC(=S)NC(=O)CC(C)C)c(OC)c1	20.1%	14.1%	13.5µM*	13.8%	-2.1%	6.5%
Cc1ccc(-c2nnc(Nc3ccc(O)cc3)c3ccccc23)cc1S(=O)(=O)NCC1CCCO1 (configuration not stated)	-10.2%	/	?	/	/	/
O=C(c1cnn(-c2ccccc2)c1)c1cc(F)ccc1O	/	?	13.5µM*	?	/	?
N/C(=N\N=C\c1ccc(Br)o1)c1nonc1N	/	2.51µM*	12µM*	1.26µM*	/	?
CCOc1ccc(NC(=O)CSc2nc3nc(C)c(Cc4ccccc4)c(C)n3n2)cc1	/	/	-5.7%	/	/	/
Cc1ccc2oc(-c3ccc(C)c(NC(=O)c4ccc5c(c4)OCCO5)c3)nc2c1	1.7%	/	-16.2%	/	/	/
O=C(NCC(c1ccc(Cl)cc1)N1CCCCC1)c1ccccc1F (configuration not stated)	/	/	5.6%	/	/	/
O=c1c(-c2cccs2)nc2cncnc2n1C1CC1	-0.3%	/	/	/	-5.2%	/
COc1cc(C2Nc3cc(Cl)c(S(N)(=O)=O)cc3S(=O)(=O)N2)ccc1OCc1ccccc1 (configuration not stated)	8.5%	-1.8%	?	-3.7%	-4.6%	16.4µM*
CSc1ncc(C(=O)Nc2ccccc2C(=O)c2ccccc2)c(C)n1	/	/	2.1%	/	/	/
SMILES	SMN2 splice up	NPC1 prom act	FLuc modulator	Rab9 promoter act	KinaseGlo FLuc	ELG1 genotoxic
COCC(=O)N1CCC2(CCN(Cc3ccccc3)CC2)CC1	-14.7%	/	/	/	-1.9%	/
Cc1ccc(-c2csc(N/N=C/c3ccco3)n2)cc1	26.4%	?	9.53µM*	?	-1.0%	14.7%
Cc1sc2nc(-c3ccc(Br)cc3)oc(=O)c2c1C	/	?	2.69µM*	6.9%	/	-3.2%
Nc1ccc(-c2nc3cc(N)ccc3o2)cc1	/	0.398µM*	2.69µM*	0.631µM*	/	5.17µM*
COc1ccccc1OCCSc1nc2ccccc2n1CCO	/	1.1%	16.9µM*	1.4%	-2.9%	-1.1%
NNc1nc2ccc(F)cc2s1	21.4%	15.1%	19µM*	22.1%	-2.9%	?
O=c1[nH]c2ccc(NCc3ccccc3F)cc2[nH]1	-19.2%	/	0.8%	/	/	/
Cc1ccc(/C=N/NC(=O)c2cc(C)oc2C)cc1	/	11.8%	4.26µM*	24.0%	/	?
COc1ccc(-c2cc(C(=O)N/N=C/c3ccc(O)cc3)[nH]n2)cc1	/	/	/	/	-4.2%	/
COc1cccc(C(=O)Nc2cccc(C(=O)OCc3cc(=O)n4c(C)csc4n3)c2)c1	/	/	-3.6%	/	/	/
COc1ccccc1C(=O)Nc1nc2ccccc2s1	/	2.24µM*	0.107µM*	?	/	?
O=C(CC1Nc2ccccc2NC1=O)c1ccccc1 (configuration not stated)	12.6µM*	?	3.01µM*	2.51µM*	?	9.2µM*
O=S(=O)(Nc1nc2cc3c(cc2nc1Cl)OCCO3)c1ccccc1	4.5%	-1.3%	?	-3.0%	0.8%	0.0%
Cc1c(C(=O)NCc2ccco2)oc2ccc(Br)cc12	/	18.8%	?	16.5%	/	-0.6%
COc1cc(-c2ccno2)ccc1S(=O)(=O)N1CCN(c2ccc(C(C)=O)cc2)CC1	/	/	3.6%	/	/	/
CCn1nc2cc(C(=O)NCCc3cccs3)ccc2c1OC	?	2.51µM*	6.75µM*	1.12µM*	-17.0%	?
Fc1ccc(-n2nnc(-c3ccnc4ccccc34)n2)cc1	/	25.4%	2.13µM*	3.98µM*	/	?
Cc1cccc(-n2ncc3c(NCc4ccco4)ncnc32)c1	15.8µM*	8.3%	12µM*	?	0.0%	?
COc1ccc(-c2nc(CNC(=O)Nc3ccccc3)c(C)o2)cc1	/	/	1.3%	/	/	/
CC1CCc2c(sc3ncn(Cc4ccc(C(=O)O)cc4)c(=O)c23)C1 (configuration not stated)	28.4%	20.3%	21.3µM*	19.5%	3.4%	?
C=C(C(C)=O)C(O)c1ccco1 (configuration not stated)	-3.0%	/	/	/	-1.9%	/
O=C(NCC1COc2ccccc2O1)c1cc2ccccc2o1 (configuration not stated)	22.9%	7.6%	13.5µM*	5.7%	-1.5%	15.9%
CC(C)(C)c1ccc(C(=O)NCc2nnc(SCC(=O)NC3CCCC3)o2)cc1	/	1.9%	?	1.8%	/	-1.2%
C=CCOC(=O)N[C@H](/C(C(=O)OC)=C(\C)NCc1ccccc1)c1ccc2c(c1)OCO2	3.8%	/	/	/	-2.9%	/
